Screening results: PubChem, National Center for Advancing Translational Sciences (NCATS)
Compounds with a hit are over-represented: about 9.9% of the library has one in this group of screens.
IL-1B inflam inh = inflammasome signaling inhibition, IL-1 beta readout; THP-1 LPS/ATP IL-1B secretion, AlphaLISA, 16 h; active compounds read low; activity change, % at 57.5 µM; 360,000 tested, 4.7% active; in the data active = activity change below about -50%; inconclusive = mostly about -30% to -49%; note: % is set by controls: 0 for no effect and ±100 for the full control effect
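Secreted IL-1B measured by AlphaLISA bead assay after 16 h compound exposure of THP-1 cells; compounds (final up to 57.5 uM) added 1 h before LPS (250 ng/mL) and ATP (1.25 mM) stimulation; lower signal means less secretion.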
KB-3-1 tox = kills parental KB-3-1 adenocarcinoma cells | 400,000 tested, 1.4% active | KB-3-1 viability, CellTiter-Glo ATP luminescence, 72 h | AID 1347075 | Potency, µM (top dose mostly 46.1 µM), usual class: cytotoxic; note: potency is the fitted concentration of half-maximal effect; % is set by controls: 0 for no effect and ±100 for the full control effect; nearly all actives have a fitted effect of over 60% in size
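Cytotoxicity in the drug-sensitive parental line KB-3-1 was scored as loss of CellTiter-Glo luminescence following 72 h incubation with compound. Values come from curve fitting of normalized concentration-response data.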
MCF10A rerep = DNA re-replication induction in MCF 10a cells. AID 624296. Potency, µM (highest dose often 46.1 µM), inactives show top-dose activity, positive = re-replication, hits mostly activators. MCF 10A DNA re-replication, Hoechst nuclear intensity, 48 h. 350,000 tested, 2.9% active; note: potency is the fitted concentration of half-maximal effect; % of control where 0% means no effect; nearly all actives have a fitted effect of over 50% in size
KB-V1 MDR tox = KB-V1 MDR subline cytotoxicity; KB-V1 MDR cells viability, CellTiter-Glo, 72 h; Potency, µM (series often up to 46.1 µM), usual class: cytotoxic; 400,000 tested, 3.4% active; note: potency is the fitted concentration of half-maximal effect; % is set by controls: 0 for no effect and ±100 for the full control effect; nearly all actives have a fitted effect of over 60% in size
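Potencies derive from concentration-effect curves fitted to normalized luminescence (CellTiter-Glo) of KB-V1 cells treated for 72 h at 37 degrees C in phenol-red-free DMEM containing 10% FBS.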
SW480 rerep = induces DNA re-replication in SW480 colon adenocarcinoma cells; SW480 DNA re-replication, Hoechst DNA content imaging, 48 h; Potency, µM (top dose mostly 46.1 µM), for inactives: at the highest dose re-replication activation, actives largely listed as activators; 340,000 tested, 1.8% active; note: potency is the fitted concentration of half-maximal effect; % of control where 0% means no effect; nearly all actives have a fitted effect of over 55% in size
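Quantitative HTS format with DMSO vehicle controls; 48 hr drug incubation at 37 C, then 40 min Hoechst staining and scanning imager measurement at 405 nm excitation.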
* marks the source's active call; other numbers are inactive results; i = inactive; ? = inconclusive; nt = no result shown; ! = repeats disagree; [ ] = remark or other dose. Unless noted, calls come from the whole dose curve; as a rule, active = well fitted curve in the direction sought with a large enough effect; inconclusive = small, poorly fitted or top-dose-only effect, or another doubt; inactive = no such curve, though single readings can be large; an effect the other way counts as inactive or inconclusive.

SMILES	IL-1B inflam inh	KB-3-1 tox	MCF10A rerep	KB-V1 MDR tox	SW480 rerep
COc1ccc(C)cc1-n1nnnc1SCC(=O)NC1CCS(=O)(=O)C1 (stereo not given)	0	i	0%	?	28%
O=C(CCNS(=O)(=O)c1ccccc1Cl)N1CCN(c2ccccn2)CC1	0	?	5%	16µM*	-2%
COC(=O)c1c(C)[nH]c(C(=O)C(C)OC(=O)C2=NNC(=O)CC2)c1C (stereo not given)	6	?	-1%	5.8µM*	-9%
N#CCCCSc1ncccc1-c1nc2ccccc2[nH]1	-19	i	0%	13µM*	-8%
CCS(=O)(=O)Nc1cccc(C2=NN(C(=O)c3ccco3)C(c3ccco3)C2)c1 (stereo not given)	-22	8.2µM*	13µM*	i	13µM*
CCOC(=O)C1(CCOc2ccccc2)CCN(Cc2ccc(OC)c(COC)c2)CC1	-52*	?	?	?	?
OCc1ccccc1O	nt	nt	0%	nt	-6%
O=C(c1ccccc1)C1OC1C(=O)c1ccccc1 (stereo not given)	-96*	?	9.2µM*	?	15µM*
O=C1CC(N(Cc2cccs2)C(=O)Nc2ccccc2)C(=O)N1c1ccc(Cl)cc1 (stereo not given)	7	i	16%	18µM*	?
Cc1cc(C(=O)NNc2ccc(F)cc2)no1	5	?	13µM*	i	-9%
FC(F)(F)c1cc(-c2ccccc2)nc(NC2CCCC2)n1	19	i	7.3µM*	i	12%
COc1ccccc1C(=O)Nc1nnc(-c2ccc3c(c2)CCCC3)o1	-63*	i	12%	?	-13%
COc1cccc(NS(=O)(=O)c2ccc(C)c(C(=O)N3CCCCC3)c2)c1	26	i	5%	i	-1%
COC(=O)C1=CN(Cc2cccs2)C=C(C(=O)OC)C1c1ccc(OC)cc1OC	7	i	?	i	24%
CCCCN(CCCC)S(=O)(=O)c1ccc(N2CCCC2=O)c([N+](=O)[O-])c1	15	i	19%	?	22%
Cc1nn(-c2ccc(F)cc2)c(Cl)c1/C=C/C(=O)OCC(=O)Nc1ccc(F)cc1F	4	i	15µM*	i	1%
O=C(c1cc2c(ccc3ccccc32)oc1=O)N1CCCC1	-52*	i	0%	i	-1%
O=C(Nc1ccc2c(c1)OCCO2)c1ccc(CN2CCOCC2)cc1	19	i	-12%	i	-1%
CCc1ccc([C@@H]2CC=C(C(=O)O)[C@H](c3ccc(Cl)cc3)N2S(=O)(=O)c2ccc(C)cc2)cc1	0	i	13µM*	i	-13%
CN(C)c1ccc(/C=C/c2ccncc2)cc1	0	?	?	i	?
O=C(CN(c1ccccc1F)S(=O)(=O)c1ccccc1)Nc1ccccc1C(=O)N1CCOCC1	-17	i	?	i	0%
CN=c1scc(-c2c[nH]c3ccccc23)n1C	-21	i	-14%	i	10%
COc1ccc(-n2c(SCC(=O)Nc3ccc(Br)cc3)nc(O)cc2=O)cc1	-1	i	-1%	?	-7%
COc1cc([N+](=O)[O-])cc(/C=N/NC(=O)Cn2cncn2)c1O	-6	?	16µM*	?	-2%
Cc1c(C(=O)N2CCOCC2)sc2ncnc(N3CCc4ccccc4C3)c12	-17	i	0%	i	4%
SMILES	IL-1B inflam inh	KB-3-1 tox	MCF10A rerep	KB-V1 MDR tox	SW480 rerep
CCN(CC)S(=O)(=O)c1cccc(C(=O)NCC2CCCCC2)c1	-29	?	7%	12µM*	-1%
CCN(CC)c1ccc2nc3ccccc3[n+](CC)c2c1	-101*	3.7µM*	12µM*	9.2µM*	3.7µM*
O=c1oc(-c2ccccc2)cc(Cl)c1Cl	-100*	?	2.9µM*	?	9.2µM*
COc1ccc(N2CCN(C(=O)COC(=O)[C@@H](NC(=O)OCc3ccccc3)C(C)C)CC2)cc1	25	i	4%	6.5µM*	-1%
O=C(Nc1ccc2ccccc2c1)N1CCCN(CCOc2ccccc2)CC1	-3	?	9%	15µM*	-20%
CCCCN(C)C(=O)CSc1nc2ccccc2nc1Cc1ccc(C)cc1	nt	?	nt	i	nt
O=C(CS(=O)(=O)c1cn(Cc2ccc(F)cc2)c2ccccc12)N1CCOCC1	13	?	1%	i	0%
COc1cc(C(C)=O)ccc1OCC(O)CN1CCN(c2ccccn2)CC1 (stereo not given)	-56*	i	12%	i	0%
COc1ccccc1/C=C/C(=O)NNC(=O)c1cccs1	9	i	-17%	i	4%
COc1ccc(CCN(C)c2ncnc3sccc23)cc1OC	-53*	i	0.82µM*	i	?
Cc1cc(C(=O)CCl)c(C)n1-c1c(C)n(C)n(-c2ccccc2)c1=O	-99*	?	5.2µM*	?	21µM*
CC(C)(C)C(c1nc2ccccc2[nH]1)n1c(-c2ccco2)nc2ccccc21 (stereo not given)	4	i	nt	i	nt
COc1ccc(NC(=O)COC(=O)C(NC(=O)c2ccc(C)cc2)C(C)C)cn1 (stereo not given)	14	i	-8%	15µM*	-6%
O=C(CSc1ccc(Cl)cc1)Nc1ccc(-c2nc3ccccc3[nH]2)cc1	-11	i	21µM*	i	?
CCc1cccc(NC(=O)c2ccc(Br)o2)c1	?	i	-2%	i	-6%
CCN1CCCC1CNc1ncnc2c1[nH]c1ccc(Cl)cc12 (stereo not given)	-110*	?	?	?	-1%
CN(Cc1ccccc1F)c1ncnc2sccc12	27	i	5%	i	0%
O=c1cc(Cc2ccc([N+](=O)[O-])cc2)[nH]c(=O)[nH]1	-1	i	0%	?	-4%
Cc1ccc(C(=O)C=CC=Cc2ccccc2)cc1	?	i	nt	i	nt
Cc1nc(-c2ccc(Cl)cc2)sc1C1(C)CC(c2ccc(F)cc2)=NO1 (stereo not given)	7	i	10µM*	i	-3%
CCOC(=O)C1(CCOc2ccccc2)CCN(Cc2ccc(O)cc2)CC1	0	i	?	i	?
COC(=O)c1ccc(CNC(=O)COC(=O)CC23CC4CC(CC(Br)(C4)C2)C3)cc1	0	i	-2%	i	nt
CC(NCCC1(C(C)C)CCOC(C)(C)C1)c1cccs1 (stereo not given)	-15	i	-3%	i	4%
CC(NC(=O)CCCC1=NS(=O)(=O)c2ccccc2N1)c1ccccc1 (stereo not given)	nt	i	nt	i	nt
CC(Cl)C(=O)NC(=O)NC12CC3CC(CC(C3)C1)C2 (stereo not given)	0	i	16%	i	nt
COc1cc(CN(C(=O)c2oc3ccccc3c2C)C2CCS(=O)(=O)C2)cc(OC)c1OC (stereo not given)	nt	i	nt	i	nt
